# PubChem BioAssay (NCATS)
# Several values for one entry are separate records, joined by “and”; a condition that tells them apart may be missing. Equal values may be shown once. Values without a mark were called inactive. Results filed as inconclusive are left out. Where a call stands in place of a potency, no number is given. Activity calls are given as the source filed them. Unless noted, the call rests on the fitted dose curve; in most records, active means well fitted curve in the direction sought with a large enough effect; inconclusive means small, poorly fitted or top-dose-only effect, or another doubt; inactive means no such curve, though single readings can be large; an effect the other way counts as inactive or inconclusive.
# Experiments:
# [1] = Cell Viability - MRC5 (AID 434; calls by dose curve;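 further: potency means the concentration at half of the fitted maximal effect; cells exposed to compound for 40 hours at 37 °C; potency reflects cytotoxicity seen as loss of intracellular ATP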); conditions: MRC5 lung fibroblast viability, qHTS
# Outline: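 Decrease in intracellular ATP, quantified by luciferase light output, reflects compound toxicity toward MRC5 cells exposed for 40 hr in complete culture medium. Concentration-response curves, scaled between DMSO and 100 uM tamoxifen, gave AC50 values.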
# [2] = Cellular Toxicity (caspase-3) HUV-EC-C (AID 656); conditions: HUV-EC-C cells, caspase-3 activation (apoptosis), vehicle = 0, 100 µM tamoxifen = 100%; series mostly up to 92.2 µM
# Outline: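 HUV-EC-C endothelial cells, 1000/well, were pre-incubated 5 hr at 37°C, then exposed to compounds for 16 hr at 37°C. Caspase-Glo 3/7 luminescence was read after 20 min at room temperature. AC50 came from Hill fits, normalized to DMSO and 100 uM tamoxifen.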
# [3] = Cellular Toxicity (caspase-3) BJ (AID 658); conditions: BJ fibroblasts, luminescence, normalized: DMSO 0%, staurosporine 100%; series mostly up to 91.7 µM
# Outline: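 Plated BJ cells (1000/well) rested 5 hr, received compound for 16 hr at 37 °C, then Caspase-Glo 3/7 reagent for 1 hr at room temperature before luminescence reading.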
# [4] = Cellular Toxicity (caspase-3) Mesangial (AID 660); conditions: mesangial cells, normalized: DMSO 0%, 100 µM tamoxifen 100%; series mostly up to 91.7 µM;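 further: combined caspase 3 and 7 activity read by Caspase-Glo luminescence; cells exposed to compound for 16 h before the caspase read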
# Outline: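 Luminescent Caspase-Glo 3/7 readout (aminoluciferin substrate cleavage, 20 min RT) after 16 h compound exposure at 37 °C of normal human mesangial cells. Signal increase normalized between DMSO basal and 100 uM tamoxifen; Hill-equation AC50.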
# [5] = Cellular Toxicity (caspase-3) H-4-II-E (AID 663); conditions: H-4-II-E rat hepatoma; Potency: caspase-3 activation; series mostly up to 92.2 µM;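 further: cells exposed to compound for 16 hr before readout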
# Outline: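 Caspase 3/7 activation measured in H-4-II-E cells in complete culture medium after 16 hr treatment at 37 °C, using luciferase-coupled substrate readout; AC50 values come from Hill-equation fits of normalized concentration-response data.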
# [6] = target: Cytochrome P450 3A4 (Homo sapiens) (UniProt P08684); assay: qHTS Assay for Inhibitors and Substrates of Cytochrome P450 3A4 (AID 884); conditions: recombinant CYP3A4, Luciferin-PPXE luminescence; series mostly up to 57.1 µM; further: nearly all actives have a fitted effect of over 50% in size; further: potency means the concentration at half of the fitted maximal effect
# Outline: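 Luminescent readout of luciferin produced by CYP3A4 (20 nM) dealkylation of Luciferin-PPXE, 25 uM (its KM). NADPH-driven reaction ran 60 min at RT after 10 min compound preincubation; data scaled to 57 uM ketoconazole as 100% inhibition.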
# [7] = Cell Viability - LYMP1-002 - Assay at 16 hr (AID 948); conditions: LYMP1-002 lymphoblastoid cell viability; series mostly up to 92.2 µM
# Outline: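 Human lymphoblastoid cells (LYMP1-002), 2500/well, were preincubated 5 hr at 37 C, then exposed to compounds for 16 hr at 37 C in complete medium. Cellular ATP was read by CellTiter-Glo luminescence after 30 min at room temperature; AC50 from Hill fits.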
# [8] = MultiTox-Fluor Cytotoxicity Assay - LYMP1-003 - Dead Cells (AID 961); conditions: LYMP1-003 lymphoblastoid cells, dead-cell protease fluorescence; series mostly up to 92.2 µM; further: nearly all actives have a fitted effect of over 70% in size
# Outline: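 LYMP1-003 human lymphoblastoid cells (2500/well) exposed to compound 16 h at 37 C in complete medium; dead-cell protease read with bis-AAF-R110 fluorescence (Ex/Em 485/520) after 60 min at room temperature. Normalized to DMSO and 15 uM tetraoctylammonium bromide; AC50 from Hill fit.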
# [9] = Cell Viability - LYMP2-003 (AID 965); conditions: LYMP2-003 lymphoblastoid cell viability; series mostly up to 92.2 µM;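 further: cells exposed to compounds for 24 h before reading; nearly all actives have a fitted effect of over 50% in size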
# Outline: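 Human lymphoblastoid cells (2500/well) were pre-incubated 5 hr at 37 C, then exposed to compounds over a concentration range for 24 hr at 37 C. Intracellular ATP was read by CellTiter-Glo luminescence; AC50 came from Hill-equation fits.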
# [10] = Cell Viability - LYMP2-011 (AID 969); conditions: LYMP2-011 lymphoblastoid cells viability; series mostly up to 92.2 µM; further: nearly all actives have a fitted effect of over 60% in size
# Outline: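 Luminescent ATP read-out (CellTiter-Glo, 30 min RT) after 24 hr compound exposure at 37 C in human lymphoblastoid cells, 2500 cells/well. Decreasing ATP indicates cytotoxicity; AC50 from standard Hill fit.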
# [11] = Cell Viability - LYMP2-013 (AID 970); conditions: LYMP2-013 lymphoblastoid cells viability; series mostly up to 92.2 µM; further: nearly all actives have a fitted effect of over 55% in size
# Outline: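 CellTiter-Glo luminescence (cellular ATP) read after 30 min at RT. Cells: human lymphoblastoid line, 2500/well, 24 hr compound exposure at 37 C. Tetraoctylammonium bromide positive control; AC50 via standard Hill fit of qHTS titrations.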
# [12] = qHTS assay for small molecule disruptors of the mitochondrial membrane potential - 1 hr assay (AID 651754; calls by dose curve; further: nearly all actives have a fitted effect of over 35% in size); conditions: series mostly up to 92.2 µM
# Outline: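 Read-out: dye fluorescence at 490 nm ex/535 nm em (monomers) and 540 nm ex/590 nm em (aggregates) in HepG2 cells. Compound exposure 1 hr at 37C, followed by 30 min dye loading.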
# [13] = qHTS assay for small molecule disruptors of the mitochondrial membrane potential - 5 hr assay (AID 651755; calls by dose curve; further: nearly all actives have a fitted effect of over 40% in size); conditions: JC-1-type ratio dye; series mostly up to 92.2 µM
# Outline: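 Seed HepG2 overnight, add compound, incubate 5 hr at 37C and 5% CO2, stain 30 min with Mito-MPS, then measure monomer (490/535 nm) and aggregate (540/590 nm) fluorescence.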
# [14] = target: Peroxisome proliferator-activated receptor alpha (Homo sapiens) (UniProt Q07869); assay: qHTS assay for small molecule agonists of the peroxisome proliferator-activated receptor alpha (PPARalpha) signaling pathway (AID 651778); conditions: PathHunter PPARalpha complementation, chemiluminescence, 6 h; active compounds read high
# Outline: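 Cells plated at 2,000/well and held overnight at 37 C, 5% CO2, then compound added by pin tool for 6 hr; after PathHunter detection reagent and 60 min at room temperature, chemiluminescence from enzyme complementation was read.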
# [15] = target: Nuclear receptor ROR-gamma (Homo sapiens) (UniProt P51449); assay: qHTS assay for small molecule antagonists of the retinoid-related orphan receptor gamma (ROR-gamma) signaling pathway (AID 651802); conditions: ROR-gamma antagonist cell reporter assay; series mostly up to 92.2 µM;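 further: CHO cells with doxycycline-induced ROR-gamma expression; luciferase reporter luminescence driven by ROR response element; nearly all actives have a fitted effect of over 60% in size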
# Outline: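 Luciferase read-out: ONE-Glo luminescence after 30 min at room temperature, following 16hr doxycycline induction at 37C, 5% CO2 of CHO cells with TET-inducible ROR and RORE-LUC reporter; decreased luminescence = reduced reporter activity.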
# [16] = target: Nuclear receptor subfamily 1 group I member 2 (Rattus norvegicus) (UniProt Q9R1A7); assay: qHTS assay for small molecule activators of the rat pregnane X receptor (rPXR) signaling pathway (AID 651751; call rule not given here); conditions: rPXR reporter cells, luciferase (One-Glo), 24 h
# [17] = qHTS assay for small molecule activators of the human pregnane X receptor (PXR) signaling pathway (AID 720659; call rule not given here); conditions: DPX-2 HepG2 CYP3A4-luciferase, 24 h; series mostly up to 92.3 µM
# [18] = Cell Viability - LYMP1-002 - Assay at 24 hr (AID 993); conditions: LYMP1-002 lymphoblastoid cells viability; series mostly up to 92.2 µM
# Outline: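 CellTiter-Glo luminescence (intracellular ATP) after 24 h compound exposure, 37 C, in LYMP1-002 human lymphoblastoid cells; decreased ATP taken as cytotoxicity. AC50 from standard Hill fit of concentration-response curves.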
# [19] = Cell Viability - LYMP2-026 (AID 989); conditions: LYMP2-026 lymphoblastoid cell viability, qHTS; series mostly up to 92.2 µM; further: nearly all actives have a fitted effect of over 50% in size
# Outline: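 qHTS cytotoxicity: 2500 cells/well, 5 hr 37 C, compound 24 hr 37 C, CellTiter-Glo 30 min RT, luminescence. Tetraoctylammonium bromide positive control. AC50 via standard Hill fit.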
# [20] = qHTS assay for environmental chemicals that activate the Aryl hydrocarbon Receptor (AhR) signaling pathway (AID 651777); conditions: 1A2-DRE human hepatoma cells, luciferase, 24 h; activation: active compounds read high; further: nearly all actives have a fitted effect of over 15% in size
# Outline: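 1A2-DRE human hepatoma reporter line; 1,200 cells/well; cmpd or DMSO 24 h, 37 C/5% CO2; One-Glo 30 min RT; luciferase lum.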
# Nuclear receptor subfamily 1 group I member 2 (Rattus norvegicus), sequence (Q9R1A7 whole entry, looked up): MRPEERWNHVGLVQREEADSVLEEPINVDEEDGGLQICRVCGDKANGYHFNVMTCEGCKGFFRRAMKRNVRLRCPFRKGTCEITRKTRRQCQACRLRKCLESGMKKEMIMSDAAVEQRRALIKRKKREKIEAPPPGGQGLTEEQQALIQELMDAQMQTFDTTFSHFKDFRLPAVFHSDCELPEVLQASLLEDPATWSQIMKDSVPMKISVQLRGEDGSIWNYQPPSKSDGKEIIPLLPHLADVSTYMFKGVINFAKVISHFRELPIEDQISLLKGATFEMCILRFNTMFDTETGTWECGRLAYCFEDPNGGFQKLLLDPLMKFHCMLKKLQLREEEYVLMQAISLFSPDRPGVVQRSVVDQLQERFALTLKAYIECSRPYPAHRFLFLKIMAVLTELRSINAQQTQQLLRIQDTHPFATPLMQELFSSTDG
# Cytochrome P450 3A4 (Homo sapiens), sequence (P08684 whole entry, looked up): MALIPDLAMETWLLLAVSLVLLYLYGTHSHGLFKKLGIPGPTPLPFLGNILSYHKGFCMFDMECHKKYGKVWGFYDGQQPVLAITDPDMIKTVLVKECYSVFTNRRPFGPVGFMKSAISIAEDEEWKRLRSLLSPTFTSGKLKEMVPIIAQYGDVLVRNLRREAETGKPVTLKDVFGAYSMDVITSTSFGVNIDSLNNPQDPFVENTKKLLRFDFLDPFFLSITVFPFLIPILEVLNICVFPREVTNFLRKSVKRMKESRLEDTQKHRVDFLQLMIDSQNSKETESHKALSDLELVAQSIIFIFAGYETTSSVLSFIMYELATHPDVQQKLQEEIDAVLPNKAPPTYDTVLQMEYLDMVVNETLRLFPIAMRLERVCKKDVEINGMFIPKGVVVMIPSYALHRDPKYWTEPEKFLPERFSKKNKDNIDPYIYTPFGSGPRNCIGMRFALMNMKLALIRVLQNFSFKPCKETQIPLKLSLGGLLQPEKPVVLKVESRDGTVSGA
# Peroxisome proliferator-activated receptor alpha (Homo sapiens), sequence (Q07869 whole entry, looked up): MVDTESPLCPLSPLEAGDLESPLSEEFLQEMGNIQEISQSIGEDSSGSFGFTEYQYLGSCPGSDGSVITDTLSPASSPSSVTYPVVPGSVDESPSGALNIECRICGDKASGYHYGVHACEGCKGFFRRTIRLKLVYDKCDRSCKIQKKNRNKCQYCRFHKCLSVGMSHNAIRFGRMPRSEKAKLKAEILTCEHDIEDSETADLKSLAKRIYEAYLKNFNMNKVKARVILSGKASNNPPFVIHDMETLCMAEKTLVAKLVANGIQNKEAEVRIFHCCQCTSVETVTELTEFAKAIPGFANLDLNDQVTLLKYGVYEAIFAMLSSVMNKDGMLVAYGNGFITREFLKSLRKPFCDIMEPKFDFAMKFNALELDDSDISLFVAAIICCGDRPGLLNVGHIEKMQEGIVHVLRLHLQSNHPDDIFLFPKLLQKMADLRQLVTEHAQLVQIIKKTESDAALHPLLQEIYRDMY
# Nuclear receptor ROR-gamma (Homo sapiens), sequence (P51449 whole entry, looked up): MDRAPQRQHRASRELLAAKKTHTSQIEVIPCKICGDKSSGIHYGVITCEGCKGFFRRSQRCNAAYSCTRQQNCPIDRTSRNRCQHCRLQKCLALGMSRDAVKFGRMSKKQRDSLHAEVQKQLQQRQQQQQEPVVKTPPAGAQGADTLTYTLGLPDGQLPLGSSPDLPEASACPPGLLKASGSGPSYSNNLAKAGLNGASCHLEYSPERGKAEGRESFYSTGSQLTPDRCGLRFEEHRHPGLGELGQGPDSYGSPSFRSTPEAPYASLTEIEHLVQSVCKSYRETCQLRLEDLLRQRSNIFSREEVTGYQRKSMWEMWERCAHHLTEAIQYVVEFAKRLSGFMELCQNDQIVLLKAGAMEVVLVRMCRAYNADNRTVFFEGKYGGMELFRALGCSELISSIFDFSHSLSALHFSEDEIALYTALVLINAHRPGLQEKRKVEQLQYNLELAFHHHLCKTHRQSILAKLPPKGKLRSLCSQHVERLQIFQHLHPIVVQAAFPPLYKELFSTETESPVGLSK
Structure (SMILES),Potency [1],outcome [2],outcome [3],outcome [4],Potency [5],Potency [6],outcome [7],Potency [8],Potency [9],Potency [10],Potency [11],Potency [12],Potency [13],max response [14],Potency [15],max response [16],outcome [17],Potency [18],Potency [19],activation [20]
O=C(O)CCl,> 92 µM,inactive,inactive,inactive,inactive,inactive,inactive,inactive,inactive,inactive,inactive,inactive,inactive,-6.37%,inactive,9.97%,inactive,–,–,–
[N-]=[N+]=[N-],> 92 µM,–,–,inactive,–,inactive,–,inactive,inactive,inactive,inactive,inactive,inactive,-3.11%,–,-8.68%,inactive,inactive,–,–
COC(=O)c1ccccc1N,> 92 µM,inactive,–,inactive,inactive,inactive,inactive,inactive,inactive,–,–,–,–,–,inactive,-0.835%,inactive,inactive,inactive,1.96%
O=[N+]([O-])c1cccc(O)c1,> 92 µM,inactive,inactive,inactive,inactive,inactive,inactive,inactive,–,inactive,inactive,–,–,-4.41%,inactive,6%,inactive,–,–,1.58%
CC(=O)[O-].CC(=O)[O-].CC(=O)[O-].[Cr+3],> 92 µM,inactive,inactive,inactive,inactive,inactive,inactive,inactive,inactive,inactive,inactive,inactive,inactive,-3.23%,–,–,–,–,inactive,-2.21%
CCCN(CCC)c1c([N+](=O)[O-])cc(C(F)(F)F)cc1[N+](=O)[O-],> 92 µM,inactive,inactive,inactive,inactive,–,inactive,–,inactive,inactive,inactive,inactive,inactive,2.49% and -0.599%,inactive,–,–,–,inactive,0.344% and 0.563%
NC1CCC(CC2CCC(N)CC2)CC1 (stereo unspecified),> 92 µM,inactive,inactive,inactive,inactive,inactive,inactive,inactive,inactive,inactive,–,inactive,inactive,-7.49% and -0.343%,inactive,5.41% and 4.82%,inactive,inactive,inactive,-0.669% and 0.679%
CNC(=O)O/N=C/C(C)(C)S(C)=O (stereo unspecified),> 92 µM,inactive,–,inactive,inactive,inactive,inactive,inactive,–,–,inactive,inactive,inactive,–,inactive,6.61% and 1.92%,inactive,inactive,inactive,–
CC(C)(C)C(O)(CCc1ccc(Cl)cc1)Cn1cncn1 (stereo unspecified),> 92 µM,inactive,–,inactive,inactive,0.501 µM (active),inactive,–,–,inactive,inactive,inactive,inactive,-3.73% and 1.11%,–,–,–,inactive,inactive,0.583% and 1.83%
Cc1coc2c1CCC(C)C2 (stereo unspecified),> 92 µM,inactive,inactive,inactive,inactive,inactive,inactive,inactive,inactive,inactive,inactive,inactive,inactive,9.95%,inactive,–,–,inactive,inactive,1.75%
C=C(C)CCl,> 92 µM,inactive,inactive,inactive,inactive,inactive,inactive,inactive,inactive,inactive,inactive,inactive,inactive,1.24%,inactive,-1.42%,inactive,inactive,inactive,-0.792%
ClP(Cl)(Cl)(Cl)Cl,> 92 µM,inactive,inactive,–,inactive,inactive,inactive,–,inactive,inactive,inactive,inactive,inactive,–,inactive,0.805%,inactive,inactive,inactive,-0.379%
C=CC(=O)OCC(CC)CCCC (stereo unspecified),> 92 µM,inactive,inactive,inactive,inactive,inactive,inactive,inactive,inactive,inactive,inactive,inactive,inactive,4.79% and 0.332%,inactive,-2.19% and -0.52%,inactive,inactive,inactive,2.67% and -0.331%
CCCBr,> 92 µM,inactive,inactive,inactive,inactive,inactive,inactive,–,inactive,–,inactive,inactive,inactive,-0.188%,inactive,-1.34%,inactive,inactive,inactive,0.665%
